High-throughput results deposited in PubChem by National Center for Advancing Translational Sciences (NCATS).
ClpP mod = qHTS Assay for Activators of ClpP. ATP-dependent Clp protease proteolytic subunit (Bacillus subtilis (strain 168)), P80244. purified B. subtilis ClpP, FRET peptide cleavage, 20 min. Potency, µM (series often up to 57.5 µM), for inactives: at the top dose activity change, negative = active. 1.9% of 340,000 active. AID 651965, 2013; active = well fitted falling curve with a large enough effect; inconclusive = small, poorly fitted or top-dose-only effect; inactive = no such curve, though single readings can be large or run the other way; note: the source files actives as falling curves though it sought activators and does not explain the sign; nearly all actives have a fitted effect of over 65% in size
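FRET quenching reversal measured ClpP activation: 10 microg/mL B. subtilis ClpP at pH 8 with the FRET-FV decapeptide, read at 430 nm after 320 nm excitation. The 20-min minus 0-min signal was scaled between DMSO/no-enzyme wells and ADEP (5.8 microM final).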
TDP1 block = blocks human tyrosyl-DNA phosphodiesterase 1; Q9NUW8; recombinant TDP1, AlphaScreen DNA substrate cleavage; Potency, µM (highest dose often 130 µM), for the others: at the highest dose activity change, negative = inhibition, most hits filed as inhibitors; 0.28% of 350,000 active; AID 485290; note: % is set by controls: 0 for no effect and ±100 for the full control effect; nearly all actives have a fitted effect of over 40% in size
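Compounds were preincubated with Tdp1 (1 nM final) for 15 min at room temperature before substrate (15 nM final) started a 5 min reaction; beads (10 ug/ml final) were then added for 10 min before AlphaScreen detection.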
DT40 TDP1 no CPT = qHTS for Inhibitors of human tyrosyl-DNA phosphodiesterase 1 (TDP1): qHTS in cells in absence of CPT; DT40 Tdp1-/- hTDP1 cells, no CPT, ATP luminescence, 48 h; Potency, µM (highest dose often 46.2 µM), for the others: at the highest dose activity change, negative = growth inhibition, most hits filed as inhibitors; 15% of 420,000 active; AID 686978, 2013; note: % is set by controls: 0 for no effect and ±100 for the full control effect; nearly all actives have a fitted effect of over 55% in size
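DT40 Tdp1-/-;hTDP1 cells, no CPT (DMSO vehicle only), 400 cells/well; compounds pin-transferred; ≥48 hr, 37 °C; CellTiter-Glo 30 min RT dark, luminescence read.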
DT40 TDP1 CPT = growth inhibition of DT40 Tdp1-/-;hTDP1 cells with camptothecin (screen for TDP1 inhibitors). Potency, µM (doses to about 46.2 µM), for inactives: at the top dose activity change, negative = growth inhibition, hits mostly inhibitors. AID 686979. 12% of 420,000 active. chicken DT40 Tdp1-/-;hTDP1 cells + 20 nM CPT, ATP luminescence, 48 h; note: % is set by controls: 0 for no effect and ±100 for the full control effect; nearly all actives have a fitted effect of over 55% in size
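Chicken DT40 Tdp1-/- cells stably complemented with human TDP1 were seeded at 400 cells/well in medium containing 20 nM camptothecin, exposed to pin-transferred compounds, and grown at 37 °C for at least 48 hr. Viability was read as ATP luminescence.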
An asterisk follows results filed as active; ? = inconclusive; nt = no result given; [ ] = remark or other dose. The list is not random: actives were taken first. Their share in the collection is about 17%. Unless noted, calls come from the whole dose curve; as a rule, active = well fitted curve in the direction sought with a large enough effect; inconclusive = small, poorly fitted or top-dose-only effect, or another doubt; inactive = no such curve, though single readings can be large; an effect the other way counts as inactive or inconclusive. Potency is the fitted concentration of half-maximal effect.

SMILES | ClpP mod | TDP1 block | DT40 TDP1 no CPT | DT40 TDP1 CPT
O=C(Cc1ccc(Cl)cc1)c1c(O)cc(O)cc1O | nt | 12%[56.1 µM] | -5% | -9%
O=C(NCc1ccncc1)C1CCN(S(=O)(=O)c2cc(Cl)ccc2Cl)CC1 | nt | 3% | 3% | -4%
CC(C)CCN(C(=O)Nc1ccccc1)C(C)c1cccs1 (stereo not given) | -3% | 2% | 18µM* | 21µM*
CN(Cc1ccccc1)S(=O)(=O)c1nnc(NC(=O)c2cccc(Cl)c2)s1 | -7% | 5% | 13µM* | 15µM*
COc1ccc(C(=O)COC(=O)C2CCN(c3ccc(C(F)(F)F)cn3)CC2)c(OC)c1 | -6% | -13% | 21µM* | ?
CCCCNc1cc(F)nc(N)n1 | 0% | 6% | 23% | -9%
COc1cc(CNC(=O)c2ccc3c(c2)c(C)c(C)n3Cc2cccc(C)c2)cc(OC)c1OC | ? | 11% | 8.2µM* | 18µM*
CN1CCc2c(sc(NC(=O)c3ccc([N+](=O)[O-])o3)c2C(N)=O)C1 | -1% | 9% | 3.7µM* | 1.6µM*
CCOc1ccc(NC(=O)CN(c2cc(C)cc(C)c2)S(=O)(=O)c2c(C)noc2C)cc1 | 1% | -5% | ? | ?
O=[N+]([O-])c1ccc(S(=O)(=O)NCC(c2cccnc2)N2CCc3ccccc3C2)cc1 (stereo not given) | -6% | 0% | 21µM* | ?
CCC(c1nnnn1CCOC)N(Cc1ccc(C)cc1)Cc1cc2cc(OC)ccc2[nH]c1=O (stereo not given) | -12% | ? | 7.3µM* | ?
CCCCNC(=O)C1(C)CCN1C(=O)c1ccc(F)cc1Cl (stereo not given) | -2% | nt | -2% | 0%
O=C(NCCCN1CCOCC1)C(=O)N/N=C/c1c(Cl)cccc1Cl | nt | -3% | -4% | 0%
CN1CCN(C(=O)c2ccc(F)c(F)c2)CC1 | 0% | nt | 11% | -2%
CC(=O)N1CCN(c2ccc(Nc3ncnc4c3oc3ccccc34)cc2)CC1 | -1% | -2% | 10µM* | 15µM*
Nc1cc(S(=O)(=O)N2CCN(S(=O)(=O)c3ccc4c(c3)OCCO4)CC2)ccn1 | nt | -3% | nt | nt
CCN1CCN(C2=C(NS(=O)(=O)c3ccc(C)cc3)C(=O)c3ccccc3C2=O)CC1 | 2% | 6% | 21µM* | 12µM*
CN(C(=O)c1cccc(NC(=O)Cc2ccc(NC(=O)C3CCCN(C(=O)CCc4ccccc4)C3)cc2)c1)C1CCCC1 (stereo not given) | -1% | nt | 16µM* | ?
CCO[C@@H]1O[C@H](C(COCc2ccccc2)OCc2ccccc2)[C@H](OCc2ccccc2)[C@H]1O (stereo not given in full) | nt | nt | ? | 11µM*
CCC1CN(CC(=O)NCc2n[nH]c3c2CCCCC3)Cc2cc(OC)ccc2O1 (stereo not given) | nt | nt | ? | 17%[9.04 µM]
CCOc1ccc(C(=O)NCCc2csc(-c3cccnc3)n2)cc1 | -17% | 1% | nt | nt
N#CC1=C(N)N2C(=C(C#N)C1c1cccc(Br)c1)Nc1ccccc12 (stereo not given) | nt | 1% | 3.3µM* | 3.7µM*
Cc1cc(=O)oc2cc(OCC(=O)N/N=C/c3ccccc3O)ccc12 | nt | 8%[0.0935 µM] | -32% | -5%
O=C(c1ccc(F)cc1F)N1CCC(c2noc(-c3ccc(S(=O)(=O)N4CCCC4)cc3)n2)CC1 | 1% | 2% | ? | -1%
CCn1c(-c2cccc(OC)c2)nc2cc(NC(C)=O)cc(C(=O)N(C)CC3COCCO3)c21 (stereo not given) | nt | nt | -17% | 2%
CCN1CCN(C2=C(NS(=O)(=O)c3ccc(NC(C)=O)cc3)C(=O)c3ccccc3C2=O)CC1 | 0% | 7% | 21µM* | 16µM*
Cc1cccc(C)c1NC(=O)CNC(=O)C(NC(=O)c1ccc(C(C)(C)C)cc1)C(C)C (stereo not given) | -1% | 5% | 21µM* | ?
Fc1ccccc1-n1ncc2c1ncn1nc(Cc3ccccc3)nc21 | -8% | 1% | -14% | 5%
